# Results as given in paper PMC7862700, “An all-to-all approach to the identification of sequence-specific readers for epigenetic DNA modifications on cytosine”.
# Assays:
# Experiment in all cases: DAPPL (digital affinity profiling via proximity ligation, sequencing); 10 mM Tris-HCl pH 7.5, 50 mM NaCl, 1 mM DTT, 4% glycerol, room temperature, 30 min; GST-TFs on glutathione beads, 16-mer random dsDNA library, 0.1% formaldehyde crosslink after washing; high values mean tight binding
# Conditions in all cases: protein: recombinant; tags: N-terminal GST; dsDNA, one strand shown
# FLI1 = target: T1, FLI1 (Homo sapiens, UniProt Q01543 1-452)
# T1 sequence: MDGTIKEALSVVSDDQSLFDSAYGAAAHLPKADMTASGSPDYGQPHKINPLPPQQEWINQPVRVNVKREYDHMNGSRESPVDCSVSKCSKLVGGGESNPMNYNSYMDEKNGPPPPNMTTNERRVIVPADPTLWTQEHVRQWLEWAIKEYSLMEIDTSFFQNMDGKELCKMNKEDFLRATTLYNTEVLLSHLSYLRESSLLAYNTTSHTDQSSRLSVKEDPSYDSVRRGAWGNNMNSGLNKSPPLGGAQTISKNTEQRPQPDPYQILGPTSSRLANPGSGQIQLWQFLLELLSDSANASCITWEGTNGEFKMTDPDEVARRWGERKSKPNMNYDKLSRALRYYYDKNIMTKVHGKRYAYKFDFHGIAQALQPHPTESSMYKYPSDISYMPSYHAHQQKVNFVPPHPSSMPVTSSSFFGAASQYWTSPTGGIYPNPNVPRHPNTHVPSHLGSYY
# How it was run: (§1)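 Binding signal is defined as a hexamer's read frequency for one factor over its frequency for the tag-only sample. To obtain reads, GST-fused human transcription factors were expressed in yeast, captured on glutathione beads, barcoded with DNA and pooled with that sample. Pools met 200 nmole of a 16-mer random double-stranded DNA library in Tris/NaCl/DTT/glycerol buffer for 30 min at room temperature before washing, 0.1% formaldehyde crosslinking, proximity ligation (BsaI/T4 ligase, 1 h, 37 °C), PCR and Illumina NextSeq500 sequencing.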
# ELK1 = target: T2, ELK1 (Homo sapiens, UniProt P19419 1-428)
# T2 sequence: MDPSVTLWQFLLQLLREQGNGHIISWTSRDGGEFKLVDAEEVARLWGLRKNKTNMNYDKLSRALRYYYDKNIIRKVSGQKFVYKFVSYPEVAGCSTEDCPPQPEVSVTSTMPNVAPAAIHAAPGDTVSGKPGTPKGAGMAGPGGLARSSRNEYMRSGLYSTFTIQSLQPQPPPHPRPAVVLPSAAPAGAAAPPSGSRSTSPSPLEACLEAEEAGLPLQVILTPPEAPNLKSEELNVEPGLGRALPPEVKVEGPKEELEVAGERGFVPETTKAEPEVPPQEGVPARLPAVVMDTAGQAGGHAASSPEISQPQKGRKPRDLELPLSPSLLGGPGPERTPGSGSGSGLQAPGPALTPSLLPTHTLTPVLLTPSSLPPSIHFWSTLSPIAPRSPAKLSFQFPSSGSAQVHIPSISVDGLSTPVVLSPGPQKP
# How it was run: as §1
# GABPA = target: T3, GABPA (Homo sapiens, UniProt Q06546 1-454)
# T3 sequence: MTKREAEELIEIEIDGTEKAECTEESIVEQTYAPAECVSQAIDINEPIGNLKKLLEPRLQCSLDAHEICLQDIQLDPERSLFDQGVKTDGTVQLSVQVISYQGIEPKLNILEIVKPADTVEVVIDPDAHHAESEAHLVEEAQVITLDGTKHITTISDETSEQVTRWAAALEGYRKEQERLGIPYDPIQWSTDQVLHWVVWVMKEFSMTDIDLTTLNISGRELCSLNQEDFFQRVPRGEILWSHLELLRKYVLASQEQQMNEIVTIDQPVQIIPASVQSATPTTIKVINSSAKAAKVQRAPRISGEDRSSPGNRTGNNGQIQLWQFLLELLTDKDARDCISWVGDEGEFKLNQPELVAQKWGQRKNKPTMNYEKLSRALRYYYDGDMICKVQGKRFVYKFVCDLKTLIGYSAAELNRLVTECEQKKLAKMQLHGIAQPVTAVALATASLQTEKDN
# How it was run: as §1
# ERG = target: T4, ERG (Homo sapiens, UniProt P11308 1-479)
# T4 sequence: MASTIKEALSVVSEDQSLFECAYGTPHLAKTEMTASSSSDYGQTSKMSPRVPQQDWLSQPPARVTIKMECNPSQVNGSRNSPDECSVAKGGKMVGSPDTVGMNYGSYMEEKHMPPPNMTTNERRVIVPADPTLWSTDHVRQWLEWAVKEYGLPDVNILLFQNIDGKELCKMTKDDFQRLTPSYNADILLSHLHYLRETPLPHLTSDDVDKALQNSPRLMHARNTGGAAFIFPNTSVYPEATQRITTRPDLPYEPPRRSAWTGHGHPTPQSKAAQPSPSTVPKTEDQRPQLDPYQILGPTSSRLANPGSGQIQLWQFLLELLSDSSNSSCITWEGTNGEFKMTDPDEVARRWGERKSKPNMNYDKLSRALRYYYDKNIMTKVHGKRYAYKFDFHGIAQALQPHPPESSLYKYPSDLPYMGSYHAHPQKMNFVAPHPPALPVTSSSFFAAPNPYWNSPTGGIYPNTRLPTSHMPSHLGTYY
# How it was run: as §1
# ELF1 = ELF1 (Homo sapiens, UniProt P32519 1-619)
# ELF1, sequence (P32519 whole entry): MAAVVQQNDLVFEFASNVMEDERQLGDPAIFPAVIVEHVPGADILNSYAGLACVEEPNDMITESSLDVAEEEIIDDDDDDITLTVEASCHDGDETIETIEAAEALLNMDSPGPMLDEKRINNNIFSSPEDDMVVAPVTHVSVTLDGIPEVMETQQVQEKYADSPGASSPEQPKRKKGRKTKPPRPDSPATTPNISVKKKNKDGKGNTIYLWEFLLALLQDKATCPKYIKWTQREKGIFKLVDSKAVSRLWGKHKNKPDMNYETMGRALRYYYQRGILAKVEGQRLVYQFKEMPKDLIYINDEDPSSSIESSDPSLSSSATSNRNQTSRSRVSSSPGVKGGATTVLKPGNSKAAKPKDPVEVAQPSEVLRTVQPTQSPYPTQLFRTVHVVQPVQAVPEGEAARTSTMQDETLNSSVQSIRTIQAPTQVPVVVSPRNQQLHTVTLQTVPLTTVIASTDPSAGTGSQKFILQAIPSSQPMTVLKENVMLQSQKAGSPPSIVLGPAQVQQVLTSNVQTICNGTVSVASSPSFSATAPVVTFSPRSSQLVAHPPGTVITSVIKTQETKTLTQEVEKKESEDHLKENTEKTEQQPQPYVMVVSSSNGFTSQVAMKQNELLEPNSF
# How it was run: as §1
# SPI1 = SPI1 (Homo sapiens, UniProt P17947 1-270)
# How it was run: as §1
# ELK3 = target: T5, ELK3 (Homo sapiens, UniProt P41970 1-407)
# T5 sequence: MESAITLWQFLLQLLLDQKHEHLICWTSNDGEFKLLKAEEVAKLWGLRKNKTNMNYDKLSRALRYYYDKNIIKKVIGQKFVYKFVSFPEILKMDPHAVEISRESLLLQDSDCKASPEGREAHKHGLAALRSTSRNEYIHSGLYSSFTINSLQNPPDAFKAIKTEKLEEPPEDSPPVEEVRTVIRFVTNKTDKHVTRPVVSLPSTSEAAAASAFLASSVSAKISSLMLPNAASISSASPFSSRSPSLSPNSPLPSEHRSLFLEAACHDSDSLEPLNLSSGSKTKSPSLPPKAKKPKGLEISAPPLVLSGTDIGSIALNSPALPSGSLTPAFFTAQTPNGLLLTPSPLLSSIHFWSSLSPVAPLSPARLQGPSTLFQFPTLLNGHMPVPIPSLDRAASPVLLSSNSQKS
# How it was run: as §1
# FEV = target: T6, FEV (Homo sapiens, UniProt Q99581 1-238)
# T6 sequence: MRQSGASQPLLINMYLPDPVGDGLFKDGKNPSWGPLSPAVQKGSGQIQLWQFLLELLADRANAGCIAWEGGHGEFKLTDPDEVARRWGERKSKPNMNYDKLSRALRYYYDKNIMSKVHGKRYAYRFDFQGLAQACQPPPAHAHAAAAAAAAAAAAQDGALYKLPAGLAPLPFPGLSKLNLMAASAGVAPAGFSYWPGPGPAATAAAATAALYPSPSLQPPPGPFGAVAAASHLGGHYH
# How it was run: as §1
# ELF4 = ELF4 (Homo sapiens, UniProt Q99607 1-663)
# ELF4, sequence (Q99607 whole entry): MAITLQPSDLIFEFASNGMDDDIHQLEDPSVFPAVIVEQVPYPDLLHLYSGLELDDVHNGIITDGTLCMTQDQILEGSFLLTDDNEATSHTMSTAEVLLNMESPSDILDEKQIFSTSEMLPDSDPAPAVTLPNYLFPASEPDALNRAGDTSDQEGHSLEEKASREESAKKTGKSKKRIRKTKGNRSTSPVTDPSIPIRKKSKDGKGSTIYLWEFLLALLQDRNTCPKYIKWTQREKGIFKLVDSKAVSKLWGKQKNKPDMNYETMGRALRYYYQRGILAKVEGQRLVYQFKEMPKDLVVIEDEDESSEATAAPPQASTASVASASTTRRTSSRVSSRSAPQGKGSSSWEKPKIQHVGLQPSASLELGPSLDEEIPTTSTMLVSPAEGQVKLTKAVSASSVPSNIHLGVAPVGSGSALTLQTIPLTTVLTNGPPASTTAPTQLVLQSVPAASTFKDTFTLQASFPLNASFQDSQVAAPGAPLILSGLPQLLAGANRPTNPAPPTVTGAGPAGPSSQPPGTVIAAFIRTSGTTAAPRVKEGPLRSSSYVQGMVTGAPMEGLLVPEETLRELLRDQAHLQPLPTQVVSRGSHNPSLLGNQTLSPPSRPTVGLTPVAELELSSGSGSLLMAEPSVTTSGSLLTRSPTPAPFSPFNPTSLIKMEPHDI
# How it was run: as §1
# ELK4 = target: T7, ELK4 (Homo sapiens, UniProt P28324-2 1-405)
# T7 sequence: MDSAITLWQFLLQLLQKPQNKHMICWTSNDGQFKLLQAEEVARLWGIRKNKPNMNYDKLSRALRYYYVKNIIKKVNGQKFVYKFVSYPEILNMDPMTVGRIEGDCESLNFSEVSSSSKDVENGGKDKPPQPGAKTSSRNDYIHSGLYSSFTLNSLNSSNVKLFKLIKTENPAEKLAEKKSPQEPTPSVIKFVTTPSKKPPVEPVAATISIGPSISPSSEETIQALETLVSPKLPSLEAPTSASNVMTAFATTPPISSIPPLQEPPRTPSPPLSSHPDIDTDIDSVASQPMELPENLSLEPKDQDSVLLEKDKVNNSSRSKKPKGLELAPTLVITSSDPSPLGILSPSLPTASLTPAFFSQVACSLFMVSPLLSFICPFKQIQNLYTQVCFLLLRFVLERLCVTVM
# How it was run: as §1
# ETV2 = target: T8, ETV2 (Homo sapiens, UniProt O00321 1-342)
# T8 sequence: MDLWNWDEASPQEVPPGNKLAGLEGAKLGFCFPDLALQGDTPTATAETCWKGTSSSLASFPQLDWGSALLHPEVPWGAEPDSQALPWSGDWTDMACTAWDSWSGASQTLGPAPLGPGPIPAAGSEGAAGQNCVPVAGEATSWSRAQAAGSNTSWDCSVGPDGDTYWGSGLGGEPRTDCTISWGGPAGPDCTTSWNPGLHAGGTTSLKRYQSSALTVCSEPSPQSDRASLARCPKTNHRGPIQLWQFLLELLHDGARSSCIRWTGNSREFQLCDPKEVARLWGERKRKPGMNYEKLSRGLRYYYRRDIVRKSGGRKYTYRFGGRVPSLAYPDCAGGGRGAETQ
# How it was run: as §1
# ETV3L = target: T9, ETV3L (Homo sapiens, UniProt Q6ZN32 1-361)
# T9 sequence: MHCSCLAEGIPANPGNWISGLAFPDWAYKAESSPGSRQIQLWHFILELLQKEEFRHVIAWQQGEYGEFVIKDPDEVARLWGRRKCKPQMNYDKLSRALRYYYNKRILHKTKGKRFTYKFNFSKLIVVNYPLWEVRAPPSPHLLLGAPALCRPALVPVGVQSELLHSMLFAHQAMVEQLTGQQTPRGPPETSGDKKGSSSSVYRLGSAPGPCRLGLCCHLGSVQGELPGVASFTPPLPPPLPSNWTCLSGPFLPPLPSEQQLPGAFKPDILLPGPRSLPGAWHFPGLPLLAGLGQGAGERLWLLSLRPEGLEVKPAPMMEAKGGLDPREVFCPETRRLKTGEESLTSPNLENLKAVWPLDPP
# How it was run: as §1
# SPDEF = target: T10, SPDEF (Homo sapiens, UniProt O95238 1-335)
# T10 sequence: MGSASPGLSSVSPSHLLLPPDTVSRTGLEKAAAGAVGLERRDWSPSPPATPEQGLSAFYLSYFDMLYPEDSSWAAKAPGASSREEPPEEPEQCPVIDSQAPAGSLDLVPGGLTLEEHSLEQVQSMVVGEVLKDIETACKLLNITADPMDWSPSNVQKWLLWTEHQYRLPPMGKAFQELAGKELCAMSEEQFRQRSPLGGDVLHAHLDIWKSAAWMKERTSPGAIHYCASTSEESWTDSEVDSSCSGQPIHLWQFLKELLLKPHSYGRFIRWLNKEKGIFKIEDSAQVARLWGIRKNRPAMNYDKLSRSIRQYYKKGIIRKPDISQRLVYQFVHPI
# How it was run: as §1
# ETV7 = target: T11, ETV7 (Homo sapiens, UniProt Q9Y603 1-341)
# T11 sequence: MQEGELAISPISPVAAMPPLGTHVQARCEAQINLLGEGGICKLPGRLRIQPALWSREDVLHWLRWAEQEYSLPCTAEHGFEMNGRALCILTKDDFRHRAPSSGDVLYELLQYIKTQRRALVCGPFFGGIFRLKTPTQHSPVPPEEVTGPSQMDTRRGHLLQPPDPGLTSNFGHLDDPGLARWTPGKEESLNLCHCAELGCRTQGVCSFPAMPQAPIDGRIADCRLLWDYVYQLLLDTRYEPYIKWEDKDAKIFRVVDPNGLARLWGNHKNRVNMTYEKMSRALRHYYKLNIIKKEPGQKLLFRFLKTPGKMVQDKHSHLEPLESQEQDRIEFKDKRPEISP
# How it was run: as §1
# ETV3 = target: T12, ETV3 (Homo sapiens, UniProt P41162-2 1-143)
# T12 sequence: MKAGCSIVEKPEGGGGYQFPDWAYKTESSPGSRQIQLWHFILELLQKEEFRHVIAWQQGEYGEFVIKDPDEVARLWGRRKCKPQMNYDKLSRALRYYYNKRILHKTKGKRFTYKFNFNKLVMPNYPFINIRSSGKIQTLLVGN
# How it was run: as §1
# ETV6 = ETV6 (Homo sapiens, UniProt P41212 1-452)
# ETV6, sequence (P41212 whole entry): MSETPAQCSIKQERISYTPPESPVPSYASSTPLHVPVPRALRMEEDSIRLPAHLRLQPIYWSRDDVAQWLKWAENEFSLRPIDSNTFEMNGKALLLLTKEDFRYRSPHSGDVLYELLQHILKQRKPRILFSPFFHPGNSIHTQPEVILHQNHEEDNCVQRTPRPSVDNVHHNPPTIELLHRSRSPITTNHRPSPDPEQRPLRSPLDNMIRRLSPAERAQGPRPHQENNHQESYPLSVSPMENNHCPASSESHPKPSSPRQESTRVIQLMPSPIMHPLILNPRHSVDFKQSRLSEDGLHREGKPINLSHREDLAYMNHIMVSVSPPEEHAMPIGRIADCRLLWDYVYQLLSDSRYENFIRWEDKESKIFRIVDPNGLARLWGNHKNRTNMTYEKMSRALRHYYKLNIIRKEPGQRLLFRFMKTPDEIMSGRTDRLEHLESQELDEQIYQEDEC
# How it was run: as §1
sequence,measurement,setting,value
CGCGGC,binding signal,FLI1,"1.1 fold enrichment (6-mer frequency, TF over GST control)"
same,binding signal,ELK1,"1.08 fold enrichment (6-mer frequency, TF over GST control)"
same,binding signal,GABPA,"1.15 fold enrichment (6-mer frequency, TF over GST control)"
same,binding signal,ERG,"1.05 fold enrichment (6-mer frequency, TF over GST control)"
same,binding signal,ELF1,"1.04 fold enrichment (6-mer frequency, TF over GST control)"
same,binding signal,SPI1,"1.05 fold enrichment (6-mer frequency, TF over GST control)"
same,binding signal,ELK3,"1 fold enrichment (6-mer frequency, TF over GST control)"
same,binding signal,FEV,"1.06 fold enrichment (6-mer frequency, TF over GST control)"
same,binding signal,ELF4,"1.15 fold enrichment (6-mer frequency, TF over GST control)"
same,binding signal,ELK4,"1.12 fold enrichment (6-mer frequency, TF over GST control)"
same,binding signal,ETV2,"1.01 fold enrichment (6-mer frequency, TF over GST control)"
same,binding signal,ETV3L,"1.01 fold enrichment (6-mer frequency, TF over GST control)"
same,binding signal,SPDEF,"1.04 fold enrichment (6-mer frequency, TF over GST control)"
same,binding signal,ETV7,"1.03 fold enrichment (6-mer frequency, TF over GST control)"
same,binding signal,ETV3,"1.04 fold enrichment (6-mer frequency, TF over GST control)"
same,binding signal,ETV6,"1.15 fold enrichment (6-mer frequency, TF over GST control)"
